Screens (PubChem)
Hits are enriched below; roughly 2% of the tested compounds scored in any of these assays.
aSyn rescue: alpha-synuclein toxicity inhibition in yeast; Yeast expressing alpha-synuclein, growth rescue, BacTiter-Glo, 24 h; Potency, µM (doses to about 46.1 µM), for the others: at the highest dose growth rescue (activation), actives largely listed as activators; hit rate 0.14% among 370,000; further: potency means the concentration at half of the fitted maximal effect; % of control where 0% means no effect; nearly all actives have a fitted effect of over 65% in size
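Rescue of yeast growth: cells expressing toxic alpha-synuclein, induced in galactose at OD600 0.02, incubated with compound 24 h at 30 C. ATP luminescence quantified growth; inhibitors of toxicity appear as activators.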
FUS suppressor: FUS proteinopathy suppression in yeast. AID 1347120. hit rate 0.24% among 390,000. S. cerevisiae FUS-expressing, growth rescue, OD600, 24 h. Potency, µM (series often up to 76.6 µM), usual class: activators;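 further: potency means the concentration at half of the fitted maximal effect; plate controls were DMSO vehicle for no effect and reference control for full effect; nearly all actives have a fitted effect of over 55% in size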
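Read-out: OD at 600 nm after 24hr at 30C, reporting rescue of FUS-induced yeast toxicity. Cells at OD 0.005 in galactose (2%) minimal medium; compounds tested in a dilution series; CP55940 titration from 92uM final as control.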
TDP-43 yeast inh: inhibitors of TDP-43 toxicity in yeast; TDP-43 expressing yeast growth rescue, BacTiter-Glo, 24 h; Potency, µM (titrated, usually from 46.1 µM), for the others: top-dose growth rescue (activation), actives largely listed as activators; hit rate 1.8% among 410,000; further: potency means the concentration at half of the fitted maximal effect; % of control where 0% means no effect; nearly all actives have a fitted effect of over 50% in size
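Yeast cells expressing TDP-43 under galactose induction are exposed to compounds for 24 hr at 30 deg C. BacTiter-Glo luminescence measures growth, so protective compounds score as activators.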
Abeta yeast res: compounds reversing amyloid beta toxicity in yeast. hit rate 0.063% among 410,000. AID 1347071. yeast expressing A-beta42, growth rescue, OD600, 48 h; response scale: 0% DMSO, 100% iron-clioquinol control. Potency, µM (highest dose often 46.1 µM), most hits filed as activators; further: potency means the concentration at half of the fitted maximal effect; nearly all actives have a fitted effect of over 55% in size
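Growth rescue measured by 600 nm absorbance after 48 h yeast culture at 30 C with compound. Values normalized between DMSO and an equimolar ferric chloride plus clioquinol control.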
mIDH1 inhibitor: human IDH1 R132H inhibition. IDH1-R132H enzyme, NADPH consumption, diaphorase/resazurin fluorescence. O75874. hit rate 0.093% among 390,000. Potency, µM (doses to about 76.6 µM), without a hit: at the highest dose activity change, negative = inhibition, hits mostly inhibitors; further: potency means the concentration at half of the fitted maximal effect; on the % scale 0 is the no-effect control and ±100 the full control effect; nearly all actives have a fitted effect of over 65% in size
Target sequence (O75874 whole entry R132H, stated change not applied): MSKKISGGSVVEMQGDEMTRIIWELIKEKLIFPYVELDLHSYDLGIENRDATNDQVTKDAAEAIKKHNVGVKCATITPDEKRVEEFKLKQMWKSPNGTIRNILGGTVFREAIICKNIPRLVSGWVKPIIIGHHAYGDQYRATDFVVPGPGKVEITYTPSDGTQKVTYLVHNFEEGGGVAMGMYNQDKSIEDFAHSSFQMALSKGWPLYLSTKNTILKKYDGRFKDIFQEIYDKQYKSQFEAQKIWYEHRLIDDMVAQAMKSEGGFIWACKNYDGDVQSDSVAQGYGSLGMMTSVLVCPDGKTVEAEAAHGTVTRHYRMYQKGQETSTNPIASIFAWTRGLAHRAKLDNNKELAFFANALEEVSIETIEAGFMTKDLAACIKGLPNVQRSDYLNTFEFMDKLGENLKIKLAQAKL
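IDH1-R132H (0.5 ug/mL dispensed) in pH 7.5 Tris buffer was preincubated 30 min with compound, then given a substrate mix of 0.016 mM NADPH and 2 mM alpha-KG for 80 min at room temperature; remaining NADPH was read by diaphorase/resazurin fluorescence.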
LDHA inh: inhibitors of human lactate dehydrogenase A | P00338 | purified LDHA, NADH/diaphorase-resazurin fluorescence; hits give low values | activity change, % (values are at about 110 or 230 µM) | hit rate 0.15% among 480,000; in the data active means activity change below about -30%; inconclusive means mostly about -25% to -30%;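 further: plate controls were DMSO wells for no effect and wells without enzyme for full effect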
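Human LDH5 at 2 nM final in Tris HCl pH 7.4 with 0.06 mM NADH and 0.2 mM pyruvate, reacted 5 minutes at room temperature. Remaining NADH coupled via diaphorase/resazurin; resorufin fluorescence read at 0 and 20 minutes, normalized to enzyme-free and DMSO wells.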
An asterisk follows results filed as active; i = inactive; ? = inconclusive; / = no result shown; [ ] = remark or other dose. Unless noted, the call rests on the fitted dose curve; in most records, active means well fitted curve in the direction sought with a large enough effect; inconclusive means small, poorly fitted or top-dose-only effect, or another doubt; inactive means no such curve, though single readings can be large; an effect the other way counts as inactive or inconclusive.

SMILES	aSyn rescue	FUS suppressor	TDP-43 yeast inh	Abeta yeast res	mIDH1 inhibitor	LDHA inh
COc1cc(NC(=O)N2CC3CCCN3c3ccccc32)cc(OC)c1OC (stereo not given)	/	/	/	/	/	10
O=C(NC1CC1)c1ccc(NC(=O)c2cc(-c3ccco3)nc3ccccc23)cc1	/	/	/	/	/	-2
CC(=O)Nc1ccc(NC(=O)CC2C=CCC2)cc1 (stereo not given)	/	/	/	/	/	-1
O=C(CSc1nc2cc([N+](=O)[O-])ccc2o1)NC12CC3CC(CC(C3)C1)C2	/	/	/	/	/	8
Cc1ccccc1CC1C(=O)Nc2ccc(Br)cc21 (stereo not given)	/	i	13µM*	?	/	0
COc1ccc(-c2csc3ncnc(N4CCN(c5ccc(OC)cc5)CC4)c23)cc1	10%	i	11µM*	i	4%	0
O=C(CCS(=O)(=O)c1nc(-c2ccc3c(c2)OCO3)cc(C(F)(F)F)n1)Nc1ccc(F)cc1F	/	i	13µM*	i	0%	10
Cc1cccc(N=Nc2ccc(O)c3ncccc23)c1	?	i	?	?	4%	12
Cc1ccc(C)c(N2CCN(C(=O)Cn3ncc4ccsc4c3=O)CC2)c1	16µM*	?	-6%	i	1%	1
CC1CCN(c2oc(-c3ccco3)nc2S(=O)(=O)c2ccccc2)CC1	-5%	i	16µM*	i	-1%	-2
CC(C)(C)c1cc(C(=O)Nc2ccc(F)cc2)n(Cc2ccc(F)cc2)n1	-11%	i	20µM*	?	-8%	1
Cc1ccc(C2CCN(C(=O)Nc3ccc(Cl)c(Cl)c3)C2)cc1 (stereo not given)	/	i	?	i	2%	-2
COc1ccc(CNC(=O)CCSCc2cccc(F)c2)cc1	15%	i	10µM*	i	8%	-3
NNC(=O)c1cc2cc3ccccc3nc2s1	-5%	i	?	i	2%	-34*
O=C(Nc1ccccc1Sc1ccccc1)c1ccccc1	-1%	i	11µM*	?	5%	2
CC1(C)Cc2ccccc2-c2nnc(SCc3ccc(C#N)cc3)n21	18%	i	13µM*	i	10%	-1
CC(=O)N1CCN(CC(=O)Nc2ccccc2Sc2ccc(Cl)cc2)CC1	14%	/	-25%	i	6%	0
COc1cccc(NC(=O)c2ncoc2-c2ccc(C)s2)c1	/	/	/	/	/	2
Cc1onc(-c2ccccc2)c1C(=O)OCC(=O)c1ccc(F)cc1	0%	i	20µM*	i	-2%	0
Cc1ccc2c(c1)C(=O)CC(c1ccc3c(c1)OCCO3)O2 (stereo not given)	-14%	i	11µM*	i	1%	-7
CCc1cc(=O)oc2cc(OC(C)C(=O)NCc3cccnc3)ccc12 (stereo not given)	/	/	/	/	/	-3
COc1ccc(C(=O)O)cc1NCc1ccc(C)s1	14%	i	3.2µM*	i	-9%	-1
O=c1oc2ccc(Cl)cc2cc1-c1csc(Nc2ccc(F)cc2)n1	/	/	/	/	/	-11
CCC(CC)C(=O)N1CCc2cc(OC)c(OC)cc2C1COc1ccc(C(=O)OC)cc1 (stereo not given)	1%	?	28µM*	i	5%	3
Cc1nc2cc(Cl)ccc2n1-c1ccccc1	-2%	i	13µM*	i	3%	-5
SMILES	aSyn rescue	FUS suppressor	TDP-43 yeast inh	Abeta yeast res	mIDH1 inhibitor	LDHA inh
FC(F)(F)c1ccccc1CNCc1ccccc1Cl	/	/	/	/	/	3
COc1cc(OC)cc(C(=O)Nc2sc3c(c2C(N)=O)CCC3)c1	3.5µM*	i	-12%	i	10%	-4
CCCCCC(=O)Nc1ccc(-c2csc(NC)n2)cc1	/	/	/	/	/	8
CC1(NC(=O)Cc2ccc3ccccc3c2)CCCC1	/	/	/	/	/	1
Cc1ccc(C)c(-c2cc(C)ncc2C)c1	/	/	/	/	/	-31*
Cc1cnc(C(=O)Oc2ccc(C(C)(C)C)cc2C)cn1	/	/	/	/	/	1
CCOc1ccc(-c2cc(C(=O)OC)c3cc(C)ccc3n2)cc1	/	/	/	/	/	-24
COc1ccc(Br)cc1/C=C(\C#N)C(=O)NC(C)c1ccccc1 (stereo not given)	/	/	/	/	/	9
COC(=O)C1=C(C)NC(C)=C(C(=O)OCC(C)C)C1c1ccccc1[N+](=O)[O-] (stereo not given)	-4%	i	35µM*	i	0%	22
O=c1cc(CSc2n[nH]c(-c3ccncc3)n2)nc2sccn12	6%	i	-11%	i	0%	-4
CN(C(=O)c1oc(=O)c2ccccc2c1-c1ccccc1)c1cccc(Cl)c1	/	i	25µM*	i	34%	-3
O=C1C=C(c2cc(Cl)cc(Cl)c2)C[C@@H](c2ccc(F)cc2)C1	1%	i	?	i	-1%	-3
COc1cc(C(=O)Nc2ccc(-c3nc4cc(C)c(C)cc4o3)cc2)cc(OC)c1OC	/	i	?	i	-9%	4
COc1ccc2c(c1)c(=O)oc1cc(OCC(=O)N3CCCC(C)C3)ccc12 (stereo not given)	0%	i	25µM*	i	0%	-8
Clc1ccc(-c2nn3c(-c4ccc5ccccc5n4)nnc3s2)cc1	/	/	/	/	/	-9
COc1ccccc1CNC(=O)c1cc(-c2cc(F)ccc2OC(C)C)n[nH]1	15%	i	25µM*	i	/	-6
Cc1c(CC(=O)NCc2ccc(Cl)cc2)c(=O)oc2c(C)c(O)ccc12	/	/	/	/	/	10
O=C(Cc1ccc(F)cc1)c1ccc(O)cc1O	7%	i	13µM*	i	2%	-3
CCCCN=Cc1sc2ccc(OCC)cc2c1O	5%	i	16µM*	i	0%	-5
COc1cc(NC(=O)CC2C(=O)OCCN2Cc2ccccc2)cc(OC)c1 (stereo not given)	/	i	25µM*	i	4%	-4
CC(C)Cc1nnc(NC(=O)c2ccc3c(c2)OCCO3)s1	1%	i	20µM*	i	15%	-2
Fc1ccc(Nc2nc(-c3ccc(F)cc3)cs2)cc1	/	/	/	/	/	2
